Results on eight compounds are retold here after PubChem BioAssay (NCI).

Molecules are shown by their SMILES. About 83,000 compounds went through this panel and 20% of them were active in at least one assay; those are over-represented in the sample as a whole.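 Cells were grown in 96-well plates and exposed to the test compound at a single concentration for 48 hours; results are reported as percent growth, with values below 10 considered active.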 Unmarked numbers belong to inactive results. Calls of active or inactive are those of the source.

Among the test systems are NCI-H23 lung; NCI-H226 lung; NCI-H322M lung; HOP-62 NSCLC; NCI-H460 lung; HOP-92 NSCLC; NCI-H522 lung; A549/ATCC NSCLC; 786-0 renal; COLO 205 colon; DU-145 prostate; K-562 leukemia; MALME-3M melanoma; MDA-MB-231 breast; RXF 393 renal; SF-268 CNS; SF-295 CNS; SF-539 CNS; UACC-257 melanoma; M14 melanoma.
What all share (assay): NCI-60 one-dose screen, 48 h (100 = growth as untreated, 0 = no growth, -100 = all killed)
Conditions in all cases: 10 µM unless noted

For the compound `N#Cc1c(-c2ccccc2)cc(-c2ccccc2)n(CCCC(=O)NO)c1=O`, the growth was 31.2% with NCI-H23 lung; 13% with NCI-H226 lung; 35.3% with NCI-H322M lung; 22.2% in the test with HOP-62 NSCLC; 8.19% (active) in the test with NCI-H460 lung; 30.4% in the test on HOP-92 NSCLC. In addition, the growth in the test on NCI-H522 lung is 21.8%; with A549/ATCC NSCLC, 22.8%; in the test with 786-0 renal it was 17.7%; with COLO 205 colon, 18.3%; in the test on DU-145 prostate it was 26.1%; with K-562 leukemia, 7.36% (active). Further, the growth with MALME-3M melanoma was 11.1%; in the test with MDA-MB-231 breast it was 35.1%; in the test with RXF 393 renal it was -1.83% (active); with SF-268 CNS, 37.3%; in the test with SF-295 CNS, 13.8%; with SF-539 CNS, 20.6%. Also, the growth in the test with UACC-257 melanoma is 37.6%; in the test on M14 melanoma it was 18.6%.
In the case of `CCOC(=O)C1=C(c2ccccc2)N=c2s/c(=C/c3ccc(Br)cc3)c(=O)n2C1c1ccc(O)cc1` (stereo not given), the growth is 95.4% in the test on NCI-H23 lung; 86.6% in the test on NCI-H226 lung; 91.9% with NCI-H322M lung; 105% in the test with HOP-62 NSCLC; 94.1% in the test on NCI-H460 lung; 71.2% in the test on HOP-92 NSCLC. Besides, the growth with NCI-H522 lung was 87.9%; in the test with A549/ATCC NSCLC it was 80.2%; with 786-0 renal it was 77.4%; in the test with COLO 205 colon, 118%; with DU-145 prostate, 95.5%; with K-562 leukemia it was 77.6%. For the same compound, the growth in the test on MALME-3M melanoma was 94.3%; in the test on MDA-MB-231 breast, 81.6%; in the test on RXF 393 renal, 102%; with SF-268 CNS, 83.8%; in the test with SF-295 CNS it was 95.6%; with SF-539 CNS it was 97.9%. Besides, the growth with UACC-257 melanoma is 86.9%; with M14 melanoma, 87.2%.
As to `CCOC(=O)c1c(NC(=O)c2ccc(OC)cc2)sc2c(CN(C)C)c(O)ccc12`, the growth is 90.6% in the test with NCI-H23 lung; 101% with NCI-H226 lung; 89.6% with NCI-H322M lung; 85% with HOP-62 NSCLC; 60% with NCI-H460 lung; 25.3% with HOP-92 NSCLC. Besides, the growth in the test with NCI-H522 lung is 75.1%; in the test on A549/ATCC NSCLC, 74%; in the test with 786-0 renal it was 63.4%; with COLO 205 colon, 55.3%; in the test with DU-145 prostate it was 84.3%; with K-562 leukemia it was 24.1%. Besides, the growth in the test with MALME-3M melanoma is -57.5% (active); in the test on MDA-MB-231 breast, 79.1%; with RXF 393 renal it was 53.6%; in the test on SF-268 CNS, 98%; with SF-295 CNS, 82.3%; with SF-539 CNS, 68.8%. For the same compound, the growth with UACC-257 melanoma was -58% (active); in the test with M14 melanoma, -69.4% (active).
Consider `Cc1c(N2CN3C[C@H](C)N4CN(c5c(C)n(C)n(-c6ccccc6)c5=O)CN5C[C@@H](C)N(C2)C3C54)c(=O)n(-c2ccccc2)n1C` (stereo not given in full), for which the growth with NCI-H23 lung was 95.1%; in the test with NCI-H226 lung it was 101%; with NCI-H322M lung, 103%; with HOP-62 NSCLC, 103%; with NCI-H460 lung, 101%; with HOP-92 NSCLC, 90.8%. In addition, the growth is 98.9% in the test with NCI-H522 lung; 106% in the test on A549/ATCC NSCLC; 102% in the test with 786-0 renal; 109% with COLO 205 colon; 112% in the test on DU-145 prostate; 17.9% in the test on K-562 leukemia. Further, the growth in the test on MALME-3M melanoma was 104%; in the test on MDA-MB-231 breast, 117%; with RXF 393 renal it was 101%; with SF-268 CNS, 100%; in the test on SF-295 CNS it was 99.3%; with SF-539 CNS it was 91.2%. Further, the figures for the growth in the test with UACC-257 melanoma and in the test with M14 melanoma were 105% and 99.8%, respectively.
On to `O=C1NC(=O)c2c1c1c3ccccc3[nH]c1c1oc3cc(Br)ccc3c21`, for which the growth was 76.2% in the test with NCI-H23 lung; 58.9% in the test on NCI-H226 lung; 75.7% with NCI-H322M lung; 65.9% in the test with HOP-62 NSCLC; 36.8% in the test on NCI-H460 lung; 87.9% in the test on HOP-92 NSCLC. The growth is 50.6% with NCI-H522 lung; 84.7% with A549/ATCC NSCLC; 81.7% in the test on 786-0 renal; 72.3% in the test with COLO 205 colon; 90.2% in the test with DU-145 prostate; 55% with K-562 leukemia. Further, the growth with MALME-3M melanoma is 87%; in the test with MDA-MB-231 breast, 80.5%; in the test with RXF 393 renal, 88.1%; in the test with SF-268 CNS, 76.4%; in the test on SF-295 CNS, 52.8%; in the test on SF-539 CNS, 96.9%. Moreover, the growth is 96.4% in the test on UACC-257 melanoma and 65.8% in the test on M14 melanoma.
In the case of `Cc1cscc(C)c1=S`, the growth in the test with NCI-H23 lung was 77.2%; in the test on NCI-H226 lung, 103%; with NCI-H322M lung, 87%; in the test with HOP-62 NSCLC, 99.6%; in the test on NCI-H460 lung, 48.7%; in the test on HOP-92 NSCLC, 108%. Moreover, the growth in the test with NCI-H522 lung was 50.8%; in the test on A549/ATCC NSCLC, 88.1%; with 786-0 renal it was 103%; with COLO 205 colon it was 96.2%; with DU-145 prostate, 4.23% (active); in the test on K-562 leukemia it was 96%. Moreover, the growth in the test with MALME-3M melanoma was 96.1%; with MDA-MB-231 breast it was 97.8%; with RXF 393 renal it was 71.2%; in the test with SF-268 CNS it was 95.7%; with SF-295 CNS, 76%; in the test on SF-539 CNS it was 96.9%. Besides, the results for the growth in the test on UACC-257 melanoma and in the test with M14 melanoma were 89% and 93.1%, respectively.
Consider `Cn1cc(-c2nn3cc(-c4ccccc4)nc3s2)c2ccccc21`, for which the growth in the test on NCI-H23 lung is 79.2%; in the test with NCI-H226 lung, 69.5%; with NCI-H322M lung, 71%; in the test on HOP-62 NSCLC, 61.4%; in the test with NCI-H460 lung it was 79.9%; in the test on HOP-92 NSCLC, 71.9%. Further, the growth was 38.9% with NCI-H522 lung; 66.1% with A549/ATCC NSCLC; 99.4% in the test on 786-0 renal; 73.7% with COLO 205 colon; 99.2% in the test with DU-145 prostate; 29.3% with K-562 leukemia. The growth in the test with MALME-3M melanoma is 55.3%; in the test on MDA-MB-231 breast, 67.3%; in the test on RXF 393 renal, 89.3%; in the test with SF-268 CNS it was 81.2%; in the test with SF-295 CNS, 78.9%; in the test with SF-539 CNS it was 78%. For the same compound, the growth was 76.9% in the test with UACC-257 melanoma and 51.5% in the test with M14 melanoma.
On to `CN(C)Cc1ccc(C(=O)Nc2ccc3ncnc(Nc4ccc(Oc5cccc(F)c5)c(Cl)c4)c3c2)cc1`, for which the growth in the test on NCI-H23 lung is 49.5%; with NCI-H226 lung, 80.2%; in the test with NCI-H322M lung, 4.65% (active); with HOP-62 NSCLC, 45.1%; in the test with NCI-H460 lung it was -74.3% (active); in the test with HOP-92 NSCLC, 36.2%. For the same compound, the growth was -29.6% (active) in the test with NCI-H522 lung; 8.26% (active) in the test with A549/ATCC NSCLC; -84.9% (active) with 786-0 renal; -53.3% (active) with COLO 205 colon; 7.69% (active) in the test with DU-145 prostate; -39.3% (active) in the test on K-562 leukemia. The growth with MALME-3M melanoma was -80.6% (active); with MDA-MB-231 breast, -73.9% (active); with RXF 393 renal, -80.4% (active); with SF-268 CNS, -31% (active); with SF-295 CNS it was -41.7% (active); in the test with SF-539 CNS, -90.1% (active). In addition, the growth with UACC-257 melanoma is -58.3% (active); in the test on M14 melanoma it was -69.3% (active).
